From PubChem BioAssay (NCI)
This is part of a sample that, as a whole, favours compounds with a hit. Of some 83,000 tested, about 20% had one in any assay.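 For each line, cells grew in 96-well plates with the test compound present at a single concentration for 48 hours.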 The source made the active and inactive calls. How the source made its calls: active means growth percent below 10; inactive means the rest.

Tests used:
Assay in all cases: NCI-60 one-dose screen, 48 h (100 = growth as untreated, 0 = no growth, -100 = all killed)
Settings in all cases: 10 µM unless noted
[1] = tested on: SR leukemia
[2] = tested on: RPMI-8226 leukemia
[3] = tested on: OVCAR-8 ovarian
[4] = tested on: OVCAR-5 ovarian
[5] = tested on: SK-OV-3 ovarian
[6] = tested on: IGROV1 ovarian
[7] = tested on: OVCAR-3 ovarian
[8] = tested on: HS 578T breast
[9] = tested on: NCI/ADR-RES ovarian
[10] = tested on: OVCAR-4 ovarian

Measured: growth

CN(C)/C(N)=N/N=C(\c1ccccc1)c1ccccn1
inactive: [1] 85.5% | [2] 92.1% | [3] 103% | [4] 102% | [5] 113% | [6] 93.7% | [7] 93.7% | [8] 97.8% | [9] 98.3%

COc1ccc(Nc2ncc(C#N)c(NCCCNC(=O)C3CCC3)n2)cc1
inactive: [1] 46.3% | [2] 85.8% | [3] 64% | [4] 79.6% | [5] 77.6% | [6] 54.4% | [7] 70.2% | [8] 47.7% | [9] 83.1%

C=C(C)[C@@H]1CC[C@]2(C)[C@H](C=CC3=C4C[C@@](C)(CO)CC[C@]4(C)CC[C@]32C)[C@@]1(C)CCCN
inactive: [4] 19.1%
active: [1] -31.4% | [2] -33.3% | [3] -38.7% | [5] 8.02% | [6] 6.46% | [7] -58.8% | [8] -51.2%

CC[C@@H](C(=O)[C@@H](C)[C@@H](O)[C@H](C)[C@@H]1O[C@@H]([C@@H](CC)C(=O)ONC(=O)c2ccccc2O)CC[C@@H]1C)C1O[C@]2(C=CC(=O)[C@]3(CC[C@@](C)([C@H]4CC[C@](O)(CC)[C@H](C)O4)O3)O2)[C@H](C)C[C@@H]1C (stereo partly drawn)
inactive: [2] 24.6% | [3] 54.9% | [4] 47% | [5] 120% | [6] 58.8% | [8] 43.9% | [9] 48.7%
active: [1] 1.64% | [7] 5.93%

COc1ccc(/C=N/NC(=O)Cn2c(-c3ccc(S(C)(=O)=O)cc3)nc3ccccc32)cc1
inactive: [1] 100% | [2] 105% | [3] 111% | [4] 99.7% | [5] 117% | [6] 91.4% | [7] 103% | [8] 92.4% | [9] 104%

Cc1nc([P+](c2ccccc2)(c2ccccc2)c2ccccc2)c(N2CCCCC2)o1
active: [2] -13.5%
inactive: [1] 20.3% | [3] 20.3% | [4] 54.1% | [10] 19.8% | [6] 32.8% | [7] 19.5% | [8] 27.9% | [9] 107%

CCN(CC)CCCC(Cc1ccccc1)Nc1c2ccc(Cl)cc2nc2ccc(OC)cc12 (stereo not drawn)
inactive: [3] 36.4% | [4] 71.1% | [6] 32.7% | [7] 77.4% | [8] 52.2% | [9] 45%
active: [1] -27.4% | [2] -6.17%

NS(=O)(=O)c1ccc(C(=O)NN2C(=O)c3ccccc3C2=O)cc1
inactive: [1] 105% | [2] 109% | [3] 107% | [4] 110% | [10] 113% | [6] 113% | [7] 108% | [9] 112%

Cc1cc(C)c2c(c1)N(C)c1ncnc(-n3c(C)nc4cc(C)ccc43)c1CC2C (stereo not drawn)
inactive: [1] 11.3% | [2] 35% | [3] 71.6% | [4] 91.2% | [5] 31.5% | [6] 47.5% | [7] 21.5% | [8] 40.9%
active: [9] 7.15%

O=C1c2cccnc2C(=O)c2c1c(C(=O)OCCc1ccccn1)c1ccccn21
active: [1] -10.9% | [2] -27.2% | [3] -14% | [4] 9.08% | [5] -66.5% | [6] -0.716% | [7] -16.1% | [8] -28.6% | [9] -26.4%

Cn1c(=O)[nH]c(=O)c2nc3c(nc21)-c1ccccc1C3=O
inactive: [1] 100% | [2] 108% | [3] 105% | [4] 99.6% | [5] 111% | [6] 108% | [7] 107% | [8] 104% | [9] 95.2%

Cc1c2ncccc2nc2[nH]c3ccc(OCCN(C)C)cc3c12
active: [2] -31.6% | [6] 9.29%
inactive: [1] 12.8% | [3] 11.5% | [4] 47.5% | [5] 38.1% | [7] 51.4% | [8] 47.9% | [9] 24.8%

Cc1ccc2c(c1)nc(C)n2-c1ncnc2c1CC(C)c1cc(O)ccc1N2C (stereo not drawn)
inactive: [2] 30.3% | [3] 40.6% | [4] 89% | [5] 14.1% | [6] 51.4% | [7] 14.6% | [8] 34.7% | [9] 25.9%
active: [1] 6.97%

CCOC(=O)C1=C(c2ccccc2)N=C2N(c3ccccc3)N=C(C(C)=O)N2C1c1ccc(F)cc1 (stereo not drawn)
inactive: [1] 97.1% | [2] 89.3% | [3] 99.3% | [4] 102% | [5] 107% | [6] 96.3% | [7] 105% | [8] 92.1% | [9] 109%

CCOC(=O)CC1CSC(N/N=C/c2ccc(F)c(Br)c2)=N1 (stereo not drawn)
inactive: [1] 87.7% | [2] 104% | [3] 114% | [4] 95.1% | [5] 95.3% | [6] 117% | [7] 99.3% | [8] 112% | [9] 103%

COC(=O)[C@]1(C)CCC[C@]2(C)[C@H]3C[C@@H]4[C@H]5[C@@H]6CC/C(=N\OCC/C(N)=N/O)[C@H]5[C@@]3(CC[C@H]21)CC4(C(C)C)O6
active: [1] 5.07%
inactive: [2] 39.1% | [3] 73.2% | [4] 93.3% | [10] 51.6% | [6] 63.4% | [7] 53.1% | [8] 66.3% | [9] 32.1%

COC1/C=C/OC2(C)Oc3c(C)c(O)c4c(O)c(c(/C=N/N(c5ccccc5)c5ccccc5)c(O)c4c3C2=O)NC(=O)C(C)=C/C=C/C(C)C(O)C(C)C(O)C(C)C(OC(C)=O)C1C (stereo not drawn)
inactive: [1] 30.9% | [2] 22.6% | [3] 63.3% | [4] 124% | [10] 69.5% | [6] 100% | [7] 59.1% | [8] 62.2% | [9] 91.9%

Cc1cc(=O)oc2cc(Oc3nc(Br)cn4c(Br)cnc34)ccc12
inactive: [1] 69.4% | [2] 95.5% | [3] 64.7% | [4] 101% | [5] 85.5% | [6] 77.4% | [7] 56.7% | [8] 69.9% | [9] 57.5%

COC(=O)c1c2c(c[n+]([O-])c1C)C(=O)C=C(NCc1ccccc1)C2=O
active: [1] -10.3% | [2] -22.6% | [3] -60.4% | [4] -90% | [5] -87.6% | [6] -66.9% | [7] -68.7% | [8] -15.5% | [9] -12.1%

C=CCN=c1sc(-c2ccc3ccccc3c2)cn1NC(=O)c1cc2ccc1CCc1ccc(cc1)CC2
inactive: [1] 39.1% | [2] 25.8% | [3] 65.5% | [4] 103% | [5] 82.1% | [6] 81.3% | [7] 53.2% | [8] 58.7% | [9] 67.2%

O=C(/C=C/c1cccc(Oc2ccccc2)c1)c1ccc(Nc2nc(Nc3ccc(F)cc3)nc(Nc3ccc(Cl)cc3)n2)cc1
inactive: [2] 25.4% | [3] 104% | [4] 99.5% | [5] 120% | [6] 94% | [7] 104% | [8] 109% | [9] 96.8%
active: [1] -14.9%

O=C(/C=C/c1ccccc1)c1cccc2ccccc12
inactive: [3] 19.9% | [4] 103% | [5] 62.2% | [6] 47.3% | [7] 22.4% | [8] 32.1% | [9] 24.9%
active: [1] 8.29% | [2] 6.78%

C#CCOc1ccc2nc(CCl)c(Cl)c(Nc3cccc(C(F)(F)F)c3)c2c1
inactive: [1] 17.7% | [2] 62.7% | [3] 82.7% | [4] 104% | [10] 101% | [6] 85.1% | [7] 78.2% | [8] 88.8% | [9] 97.1%

COc1cc(-c2ccc[nH]2)[nH]c1/C=C1\N=C(C)C(CC(=O)OCC(C)(C)C)=C1C
active: [1] -54.2% | [2] -49.6% | [3] -60.8% | [4] -55.1% | [5] -57.3% | [6] -43.4% | [7] -98% | [8] -24.8% | [9] -65.8%

COc1ccc(C(=O)Nc2ncc(Cc3ccc(Cl)cc3)s2)cc1
inactive: [2] 18.2% | [3] 25.7% | [4] 30.2% | [5] 40% | [6] 14.4% | [8] 18.2%
active: [1] 5.82% | [7] -16.2% | [9] 9.45%

CC1=C2CC/C(C)=C/CC[C@]3(C)O[C@H]3CC/C(C)=C/[C@H]2OC1
inactive: [1] 87.6% | [2] 93.6% | [3] 95.8% | [4] 81.3% | [5] 95.7% | [6] 103% | [7] 110% | [8] 108% | [9] 87.7%

Oc1ccc(-c2nc3ccc4[nH]ncc4c3c3c2CCCC3)c(F)c1
inactive: [2] 33.2% | [3] 38% | [4] 59.7% | [6] 22.9% | [7] 46.6% | [8] 14.8% | [9] 52%
active: [1] -1.33% | [5] -6.45%

COc1cc([C@@H](CCO)C[C@H](C)c2ccc3ccccc3c2)cc(OC)c1OC
active: [7] 8.71%
inactive: [1] 24.5% | [2] 22.6% | [3] 43.5% | [4] 70.2% | [5] 33.8% | [6] 51.2% | [8] 22.2% | [9] 16.5%

CN(C)c1ccc(CNCCO)cc1
inactive: [1] 108% | [2] 84.6% | [3] 90.6% | [4] 67.6% | [5] 71.4% | [6] 107% | [7] 104% | [8] 96% | [9] 103%
